Screening data from PubChem.
GSIS activator – GLuc luminescence reporter in INS-1E cells, primary screen for activators of glucose-dependent secretion of insulin; 370,000 tested, 0.61% active; INS-1E GLuc reporter insulin secretion, 2-3 h; AID 743287; activation, % at 16.6 µM;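 active = lowest replicate activation of at least 40%, so every replicate reaches that level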;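 note: 0% = median of neutral control wells and 100% = median of IBMX positive control wells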
CaV13 FRET inh – Disruptors of the CACNA1D IQ motif to Ca2+-dependent inactivation inhibitor domain association, primary screening, Förster resonance energy transfer in intact living … | inhibition, % at 12.3 µM | HEK cells, CFP/YFP FRET ICDI-IQ, plate reader, 10 min; percent FRET-ratio fall versus neutral wells | 340,000 tested, 0.098% active;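 active = mean replicate inhibition of at least 30% and at least 1% of replicates passing that level; inconclusive = only one of the two criteria is met; inactive = neither criterion is met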;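 note: 0% = median of the neutral control wells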
DENV2 CPE rescue – DENV2-induced cell death inhibition. DENV2-infected cells, cytopathic effect rescue, plate reader. CPE inhibition, % at 9.99 µM. 350,000 tested, 1.7% active; in the data active = CPE inhibition above about 20%, passing the limit was not always enough; inconclusive = no clear call, values can overlap the other calls; tested in BHK-21 cells;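 note: 0% = median of neutral control wells and 100% = median of positive control wells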
rRNA inh HTS – inhibitors of bacterial rRNA selective over humanized ribosomes; E. coli WT GFP vs humanized-ribosome RFP mutants, fluorescence, 24 h; active compounds read low; DMSO median 0, no signal -100; GFP signal change (wild-type ribosome), % (no concentration beside the values); 350,000 tested, 1.6% active; AID 720706;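 active = significant combined selectivity score with lowered wild-type GFP, culture density cut under 30%, mutant RFP and density less affected; inactive = any of these conditions unmet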
PGC1a acetyl inh – modulators of PGC1a acetylation | U2OS PGC1a acetylation, AlphaScreen anti-acetyl-lysine; with virally co-expressed GCN5 acetyltransferase | inhibition, % at 15.6 µM | 350,000 tested, 0.17% active | AID 651687;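 active = every replicate shows inhibition of at least 40%; inconclusive = mean inhibition at least 40% but some replicate below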;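 note: 0% = neutral control wells and 100% = positive control wells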
ERAP1 inh – ERAP1 (human) enzyme inhibition; recombinant ERAP1, Leu-AMC fluorescence, 60 min; Q9NZ08; 340,000 tested, 0.15% active; inhibition, % at 10.7 µM;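 active = mean replicate inhibition of at least 30%, or all replicates individually reaching that 30% level; inactive = mean below 30% and not every replicate reaching it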;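 note: 0% = neutral control wells and 100% = L-leucinethiol positive control wells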
Numbers without * were called inactive; ? = inconclusive; . = no result shown; ! = a repeat was not active. The list is not random: actives were taken first. Their share in the collection is about 3.2%.

SMILES	GSIS activator	CaV13 FRET inh	DENV2 CPE rescue	rRNA inh HTS	PGC1a acetyl inh	ERAP1 inh
Cc1nc2ccn(Cc3ccccc3)c(=O)c2cc1C(=O)N1CCN(c2ccccc2)CC1	-4.5	-5.5	25.6*	-10.5	0.9	3.3
O=C(CC(C(=O)O)c1c[nH]c2ccccc12)c1ccccc1 (stereo not drawn)	-5.9	-5.3	-3.9	13.8	81.2*	-0.9
CN1CCN(C(=O)C2=C[C@H](c3ccc(C(F)(F)F)cc3)C[C@H](OCc3ccc(CO)cc3)O2)CC1	-13.5	-12.0	46.7*!	-3.0	-0.3	4.1
COCC(=O)Nc1ccc2c(c1)C(=O)N(C)C[C@H](OC)[C@H](C)CN(Cc1cc(F)ccc1F)[C@H](C)CO2	-2.8	.	-1.1	1.2	-8.1	-2.5
Cc1noc(C)c1NC(=O)N(C)C[C@@H]1Oc2ccc(N(C)C)cc2C(=O)N([C@@H](C)CO)C[C@@H]1C	17.7	.	15.2	-0.4	5.1	1.5
O=C1CN(C(=O)COC(=O)c2ccc(Cl)cc2)c2ccccc2N1	0.8	-6.0	-7.5	7.2	.	0.2
O=C(Nc1cccc(Cl)c1)c1ccc(Cn2cc(Cl)cn2)cc1	-19.1	-5.8	-1.5	-26.1*	-8.0	-2.0
C[C@@H]1CCCCO[C@@H](CN(C)C(=O)C2CCCCC2)[C@@H](C)CN([C@H](C)CO)C(=O)c2cc(NC(=O)Nc3ccc(C(F)(F)F)cc3)ccc2O1	6.9	.	2.0	3.6	8.6	0.3
Cc1ccc(-c2ccc3c(c2)O[C@H](CN(C)C(=O)C2CC2)[C@H](C)CN([C@@H](C)CO)S3(=O)=O)cc1	-14.2	.	-7.7	-8.1	-4.6	1.6
CCCN1CCC(NC(=O)CC2C(=O)NCCN2Cc2cccc(OC)c2)CC1 (stereo not drawn)	-3.0	-3.2	85.3*	6.8	.	-1.0
C[C@H](CO)N1C[C@H](C)[C@H](CN(C)C(=O)Nc2ccc(C(F)(F)F)cc2)OCCCC[C@H](C)Oc2ccc(NS(=O)(=O)c3ccc(F)cc3)cc2C1=O	19.8	.	82.0*	6.9	6.9	-2.6
COCC(=O)N1CC2(C1)[C@H](c1ccccc1)[C@@H](CO)N2C(=O)c1ccccc1	12.0	.	1.9	1.0	2.2	1.0
CCN(CC)C(=O)c1ncn2c1C(=O)NC[C@H]2C	-3.5	-7.1	11.4	17.8	.	-4.2
CN(C(=O)COC(=O)c1ccc2c(c1)OCO2)C1CCCCC1	9.6	-5.8	-3.3	-3.0	-10.6	0.9
Cc1ccc(NC(=S)NCC(C)CSc2ccc(Cl)cc2)cc1 (stereo not drawn)	-53.4	-4.6	2.6	-27.0*	-3.8	-0.8
Cc1ccc2c(c1)-n1c(nc3ccc(Cl)cc3c1=O)C(CC(C)C)NC2=O (stereo not drawn)	0.9	-9.5	.	11.4	.	1.4
CC(C)[C@H](NC(=O)c1cccs1)C(=O)N1CCC[C@H]1C(=O)NCc1ccccc1	0.6	-5.2	26.2*	-3.7	.	2.3
COc1ccc2c3c(n(C)c2c1)[C@@H](CO)N(C(=O)NC(C)C)CC31CN(CC2CCCC2)C1	-14.4	.	8.4	-3.7	4.1	.
CCOc1ccccc1CNS(=O)(=O)c1cnc[nH]1	43.6*	-2.5	-9.1	9.9	19.7	-1.1
C[C@H](CO)N1C[C@H](C)[C@H](CN(C)Cc2ccncc2)OCCCC[C@H](C)Oc2ccc(NS(=O)(=O)c3ccccc3)cc2C1=O	5.5	.	73.0*	-3.1	7.3	-4.4
CCCc1c(C(=O)NNc2ccccc2OC)cnn1-c1ccccc1	5.6	-14.7	12.9	-23.4*	.	4.5
Cc1ccc(-c2cnc3c(c2)C(=O)N([C@H](C)CO)C[C@H](C)[C@H](CN(C)CC2CCOCC2)O3)cc1	-1.2	.	4.6	2.1	-0.2	2.2
COc1cc(NC(=O)Nc2ccc(Cl)c(Cl)c2)c(C(=O)O)cc1OC	18.5	-5.3	4.1	-40.4*	-9.2	0.4
OCCN1CCN(CC(O)COc2ccc(Cl)cc2)CC1 (stereo not drawn)	.	.	.	.	5.3	.
C=C[C@@H](COC(=O)c1ccc([N+](=O)[O-])cc1)N(Cc1ccc(OC)cc1)S(=O)(=O)c1ccc(Br)cc1	.	.	23.9*	.	-8.4	-0.4
